Measurements as given in article PMC11006913.

Key:
Assay in all cases: PBM; 200 nM protein, PBS
Conditions in all cases: dsDNA, one strand shown
[1] = biological target: HOXA4 (Homo sapiens, UniProt Q00056 201-287, W262R)
[2] = biological target: HOXA4 (Homo sapiens, UniProt Q00056 201-287, R217L)
[3] = biological target: ALX3 (Homo sapiens, UniProt O95076 139-225, N203Q)
[4] = biological target: HOXA4 (Homo sapiens, UniProt Q00056 201-287)
[5] = biological target: HOXA4 (Homo sapiens, UniProt Q00056 201-287, W262F)
[6] = biological target: ALX3 (Homo sapiens, UniProt O95076 139-225, N203S)
[7] = biological target: HOXA2 (Homo sapiens, UniProt O43364 129-215, R185K)
[8] = biological target: T1, NKX2-6 (Homo sapiens, UniProt A6NCS4 118-204, R150C)
T1 sequence: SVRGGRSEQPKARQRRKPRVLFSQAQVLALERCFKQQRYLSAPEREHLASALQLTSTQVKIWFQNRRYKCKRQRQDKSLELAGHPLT

[9] = biological target: HOXB6 (Homo sapiens, UniProt P17509 132-218, K202E)
[10] = biological target: HOXB6 (Homo sapiens, UniProt P17509 132-218)
[11] = biological target: HOXD13 (Homo sapiens, UniProt P35453 263-343, T313R)
[12] = biological target: HOXD13 (Homo sapiens, UniProt P35453 263-343)
[13] = biological target: HOXD13 (Homo sapiens, UniProt P35453 263-343, T313A)
[14] = biological target: ALX3 (Homo sapiens, UniProt O95076 139-225)
[15] = biological target: ALX3 (Homo sapiens, UniProt O95076 139-225, L168Q)
[16] = biological target: ALX3 (Homo sapiens, UniProt O95076 139-225, L168V)
[17] = biological target: ALX4 (Homo sapiens, UniProt Q9H161 200-286, Q225E)
[18] = biological target: HOXC9 (Homo sapiens, UniProt P31274 178-260, R222W)
Chain of HOXC9 (P31274 178-260 R222W): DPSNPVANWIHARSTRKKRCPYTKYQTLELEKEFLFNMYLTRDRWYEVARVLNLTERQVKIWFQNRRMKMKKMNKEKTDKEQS

Chain of HOXA4 (Homo sapiens, UniProt Q00056 201-287, W262R) (Q00056 201-287 W262R): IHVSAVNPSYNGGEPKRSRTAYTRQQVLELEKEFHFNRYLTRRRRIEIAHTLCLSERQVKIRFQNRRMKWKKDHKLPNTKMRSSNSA
Chain of HOXA4 (Homo sapiens, UniProt Q00056 201-287, R217L) (Q00056 201-287 R217L): as the sequence (Q00056 201-287 W262R) above, with R17L, R62W counted along it
Chain of HOXA4 (Homo sapiens, UniProt Q00056 201-287) (Q00056 201-287): as the sequence (Q00056 201-287 W262R) above, with R62W counted along it
Chain of HOXA4 (Homo sapiens, UniProt Q00056 201-287, W262F) (Q00056 201-287 W262F): as the sequence (Q00056 201-287 W262R) above, with R62F counted along it
Chain of HOXB6 (Homo sapiens, UniProt P17509 132-218, K202E) (P17509 132-218 K202E): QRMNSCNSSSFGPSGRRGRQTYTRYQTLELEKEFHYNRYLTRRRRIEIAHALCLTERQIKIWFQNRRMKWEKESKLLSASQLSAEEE
Chain of ALX3 (Homo sapiens, UniProt O95076 139-225, N203Q) (O95076 139-225 N203Q): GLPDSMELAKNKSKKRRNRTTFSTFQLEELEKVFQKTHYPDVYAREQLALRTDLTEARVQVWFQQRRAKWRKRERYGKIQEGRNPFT
Chain of HOXD13 (Homo sapiens, UniProt P35453 263-343) (P35453 263-343): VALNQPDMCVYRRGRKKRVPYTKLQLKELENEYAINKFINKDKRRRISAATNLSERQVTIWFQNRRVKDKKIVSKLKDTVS
Chain of HOXD13 (Homo sapiens, UniProt P35453 263-343, T313R) (P35453 263-343 T313R): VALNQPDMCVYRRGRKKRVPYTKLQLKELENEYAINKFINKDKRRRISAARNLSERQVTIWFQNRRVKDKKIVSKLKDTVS
Chain of ALX3 (Homo sapiens, UniProt O95076 139-225, N203S) (O95076 139-225 N203S): as the sequence (O95076 139-225 N203Q) above, with Q65S counted along it
Chain of HOXB6 (Homo sapiens, UniProt P17509 132-218) (P17509 132-218): as the sequence (P17509 132-218 K202E) above, with E71K counted along it
Chain of HOXD13 (Homo sapiens, UniProt P35453 263-343, T313A) (P35453 263-343 T313A): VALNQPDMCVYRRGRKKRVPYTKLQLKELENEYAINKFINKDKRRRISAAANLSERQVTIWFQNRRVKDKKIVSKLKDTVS
Chain of HOXA2 (O43364 129-215 R185K): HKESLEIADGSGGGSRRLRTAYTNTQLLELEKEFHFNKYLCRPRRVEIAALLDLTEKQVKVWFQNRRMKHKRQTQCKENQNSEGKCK
Chain of ALX3 (Homo sapiens, UniProt O95076 139-225, L168V) (O95076 139-225 L168V): as the sequence (O95076 139-225 N203Q) above, with L30V, Q65N counted along it
Chain of ALX3 (Homo sapiens, UniProt O95076 139-225, L168Q) (O95076 139-225 L168Q): as the sequence (O95076 139-225 N203Q) above, with L30Q, Q65N counted along it
Chain of ALX3 (Homo sapiens, UniProt O95076 139-225) (O95076 139-225): as the sequence (O95076 139-225 N203Q) above, with Q65N counted along it
Chain of ALX4 (Q9H161 200-286 Q225E): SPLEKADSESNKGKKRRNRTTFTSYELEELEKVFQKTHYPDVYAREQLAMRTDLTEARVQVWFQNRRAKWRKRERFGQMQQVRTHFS

AACTAATA
binding signal [1]: 10.5 upbm affinity estimate (log intensity, higher = more binding, comparable within an allelic series)
binding signal [2]: 11.2 upbm affinity estimate (log intensity, higher = more binding, comparable within an allelic series)
binding signal [3]: 8.57 upbm affinity estimate (log intensity, higher = more binding, comparable within an allelic series)
binding signal [4]: 12.5 upbm affinity estimate (log intensity, higher = more binding, comparable within an allelic series)
binding signal [5]: 11 upbm affinity estimate (log intensity, higher = more binding, comparable within an allelic series)
binding signal [6]: 8.65 upbm affinity estimate (log intensity, higher = more binding, comparable within an allelic series)

CATTAATC
binding signal [1]: 10.5 upbm affinity estimate (log intensity, higher = more binding, comparable within an allelic series)
binding signal [2]: 11.9 upbm affinity estimate (log intensity, higher = more binding, comparable within an allelic series)
binding signal [7]: 13.2 upbm affinity estimate (log intensity, higher = more binding, comparable within an allelic series)
binding signal [4]: 13.6 upbm affinity estimate (log intensity, higher = more binding, comparable within an allelic series)
binding signal [5]: 11.3 upbm affinity estimate (log intensity, higher = more binding, comparable within an allelic series)

GGCGAGCC
binding signal [1]: 9.78 upbm affinity estimate (log intensity, higher = more binding, comparable within an allelic series)
binding signal [2]: 9.59 upbm affinity estimate (log intensity, higher = more binding, comparable within an allelic series)
binding signal [4]: 9.66 upbm affinity estimate (log intensity, higher = more binding, comparable within an allelic series)
binding signal [5]: 9.76 upbm affinity estimate (log intensity, higher = more binding, comparable within an allelic series)

AGGGACGG
binding signal [1]: 9.81 upbm affinity estimate (log intensity, higher = more binding, comparable within an allelic series)
binding signal [2]: 9.83 upbm affinity estimate (log intensity, higher = more binding, comparable within an allelic series)
binding signal [8]: 9.6 upbm affinity estimate (log intensity, higher = more binding, comparable within an allelic series)
binding signal [4]: 9.78 upbm affinity estimate (log intensity, higher = more binding, comparable within an allelic series)
binding signal [5]: 9.93 upbm affinity estimate (log intensity, higher = more binding, comparable within an allelic series)

GGGGCACC
binding signal [1]: 9.71 upbm affinity estimate (log intensity, higher = more binding, comparable within an allelic series)
binding signal [9]: 8.98 upbm affinity estimate (log intensity, higher = more binding, comparable within an allelic series)
binding signal [2]: 9.76 upbm affinity estimate (log intensity, higher = more binding, comparable within an allelic series)
binding signal [4]: 9.9 upbm affinity estimate (log intensity, higher = more binding, comparable within an allelic series)
binding signal [5]: 9.88 upbm affinity estimate (log intensity, higher = more binding, comparable within an allelic series)
binding signal [10]: 8.89 upbm affinity estimate (log intensity, higher = more binding, comparable within an allelic series)

AGGCTGGG
binding signal [1]: 9.88 upbm affinity estimate (log intensity, higher = more binding, comparable within an allelic series)
binding signal [2]: 9.85 upbm affinity estimate (log intensity, higher = more binding, comparable within an allelic series)
binding signal [11]: 9.56 upbm affinity estimate (log intensity, higher = more binding, comparable within an allelic series)
binding signal [12]: 9.59 upbm affinity estimate (log intensity, higher = more binding, comparable within an allelic series)
binding signal [4]: 9.82 upbm affinity estimate (log intensity, higher = more binding, comparable within an allelic series)
binding signal [13]: 9.67 upbm affinity estimate (log intensity, higher = more binding, comparable within an allelic series)
binding signal [5]: 9.84 upbm affinity estimate (log intensity, higher = more binding, comparable within an allelic series)

CCACGCCC
binding signal [1]: 9.84 upbm affinity estimate (log intensity, higher = more binding, comparable within an allelic series)
binding signal [2]: 9.85 upbm affinity estimate (log intensity, higher = more binding, comparable within an allelic series)
binding signal [4]: 9.64 upbm affinity estimate (log intensity, higher = more binding, comparable within an allelic series)
binding signal [5]: 9.99 upbm affinity estimate (log intensity, higher = more binding, comparable within an allelic series)

CCCCCTAG
binding signal [1]: 9.8 upbm affinity estimate (log intensity, higher = more binding, comparable within an allelic series)
binding signal [9]: 8.81 upbm affinity estimate (log intensity, higher = more binding, comparable within an allelic series)
binding signal [2]: 9.86 upbm affinity estimate (log intensity, higher = more binding, comparable within an allelic series)
binding signal [4]: 9.77 upbm affinity estimate (log intensity, higher = more binding, comparable within an allelic series)
binding signal [5]: 9.73 upbm affinity estimate (log intensity, higher = more binding, comparable within an allelic series)
binding signal [10]: 8.86 upbm affinity estimate (log intensity, higher = more binding, comparable within an allelic series)

CGAGGGCG
binding signal [1]: 9.7 upbm affinity estimate (log intensity, higher = more binding, comparable within an allelic series)
binding signal [2]: 9.75 upbm affinity estimate (log intensity, higher = more binding, comparable within an allelic series)
binding signal [3]: 7.74 upbm affinity estimate (log intensity, higher = more binding, comparable within an allelic series)
binding signal [4]: 9.8 upbm affinity estimate (log intensity, higher = more binding, comparable within an allelic series)
binding signal [14]: 7.69 upbm affinity estimate (log intensity, higher = more binding, comparable within an allelic series)
binding signal [15]: 7.78 upbm affinity estimate (log intensity, higher = more binding, comparable within an allelic series)
binding signal [16]: 7.76 upbm affinity estimate (log intensity, higher = more binding, comparable within an allelic series)
binding signal [5]: 9.89 upbm affinity estimate (log intensity, higher = more binding, comparable within an allelic series)
binding signal [6]: 7.73 upbm affinity estimate (log intensity, higher = more binding, comparable within an allelic series)

CAATAAAG
binding signal [1]: 10.4 upbm affinity estimate (log intensity, higher = more binding, comparable within an allelic series)
binding signal [17]: 10.7 upbm affinity estimate (log intensity, higher = more binding, comparable within an allelic series)
binding signal [11]: 10.8 upbm affinity estimate (log intensity, higher = more binding, comparable within an allelic series)
binding signal [12]: 11.9 upbm affinity estimate (log intensity, higher = more binding, comparable within an allelic series)
binding signal [4]: 11.7 upbm affinity estimate (log intensity, higher = more binding, comparable within an allelic series)
binding signal [13]: 11.7 upbm affinity estimate (log intensity, higher = more binding, comparable within an allelic series)
binding signal [18]: 11.1 upbm affinity estimate (log intensity, higher = more binding, comparable within an allelic series)
